Results from the supplement of paper PMC11732987, “Enantioselective OTUD7B fragment discovery through chemoproteomics screening and high-throughput optimisation” (Communications Chemistry, 2025).

What was measured:
Assay in all cases: log2 ratio of Biotin-Ahx-Ub-VS probe labelling (fragment/DMSO); higher = less target engagement (more negative = stronger competition), active = hit call of the paper (q ≤ 0.05, log2 ratio ≤ -1)
Details in all cases: compound concentration: 200 uM; treatment time: 3 h
USP42 = target: T1, USP42 (UniProt Q9H9J4)
T1 sequence (whole entry): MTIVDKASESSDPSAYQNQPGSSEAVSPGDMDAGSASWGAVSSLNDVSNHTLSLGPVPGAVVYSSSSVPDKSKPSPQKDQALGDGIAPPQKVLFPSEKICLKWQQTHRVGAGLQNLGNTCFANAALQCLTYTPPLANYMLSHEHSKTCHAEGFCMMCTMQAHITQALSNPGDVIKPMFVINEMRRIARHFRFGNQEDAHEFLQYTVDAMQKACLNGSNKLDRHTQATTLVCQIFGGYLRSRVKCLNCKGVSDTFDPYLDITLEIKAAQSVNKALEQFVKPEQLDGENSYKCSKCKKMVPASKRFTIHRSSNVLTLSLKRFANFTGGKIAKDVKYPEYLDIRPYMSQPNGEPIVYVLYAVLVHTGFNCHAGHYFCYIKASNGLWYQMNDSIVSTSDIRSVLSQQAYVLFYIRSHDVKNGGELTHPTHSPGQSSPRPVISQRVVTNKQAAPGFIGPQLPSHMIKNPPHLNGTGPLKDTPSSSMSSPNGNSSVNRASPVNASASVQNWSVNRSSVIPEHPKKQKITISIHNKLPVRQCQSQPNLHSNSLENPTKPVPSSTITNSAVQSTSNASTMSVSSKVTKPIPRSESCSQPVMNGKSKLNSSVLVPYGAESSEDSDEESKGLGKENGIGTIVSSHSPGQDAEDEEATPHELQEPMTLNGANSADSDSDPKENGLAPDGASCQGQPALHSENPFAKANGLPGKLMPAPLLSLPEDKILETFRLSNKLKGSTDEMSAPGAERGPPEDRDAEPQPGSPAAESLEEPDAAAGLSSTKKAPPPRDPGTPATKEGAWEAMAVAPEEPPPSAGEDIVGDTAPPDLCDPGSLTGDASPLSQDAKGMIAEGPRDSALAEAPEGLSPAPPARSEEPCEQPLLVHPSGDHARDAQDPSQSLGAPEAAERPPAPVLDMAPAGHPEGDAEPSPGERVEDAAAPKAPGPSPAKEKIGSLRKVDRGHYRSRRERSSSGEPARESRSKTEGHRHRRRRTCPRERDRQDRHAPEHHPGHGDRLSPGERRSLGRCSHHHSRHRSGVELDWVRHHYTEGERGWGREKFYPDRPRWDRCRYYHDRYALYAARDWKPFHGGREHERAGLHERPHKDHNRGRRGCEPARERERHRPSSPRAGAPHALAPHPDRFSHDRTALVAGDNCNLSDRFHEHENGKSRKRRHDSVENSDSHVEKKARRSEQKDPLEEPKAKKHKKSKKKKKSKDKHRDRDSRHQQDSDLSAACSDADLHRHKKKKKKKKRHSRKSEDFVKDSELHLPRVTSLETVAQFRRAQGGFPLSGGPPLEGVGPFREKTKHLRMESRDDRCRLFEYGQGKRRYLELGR
In short: (§1)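 In triplicate, 495 µg of HEK293T lysate per sample was incubated with fragment at 200 µM or vehicle for 3 h. Biotin-Ahx-Ub-VS was then added to 0.5 µM final for 1 h, and labelled DUBs were captured with NeutrAvidin, digested with LysC and trypsin, and measured by diaPASEF LC-MS/MS. Data are average log2 fragment/vehicle ratios by unpaired t-test from global-median-normalised Spectronaut label-free quantities, restricted to proteins with ≥2 unique peptides.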

USP46 = USP46 (UniProt P62068)
In short: as §1

USP47 = target: T2, USP47 (UniProt Q96K76)
T2 sequence (whole entry): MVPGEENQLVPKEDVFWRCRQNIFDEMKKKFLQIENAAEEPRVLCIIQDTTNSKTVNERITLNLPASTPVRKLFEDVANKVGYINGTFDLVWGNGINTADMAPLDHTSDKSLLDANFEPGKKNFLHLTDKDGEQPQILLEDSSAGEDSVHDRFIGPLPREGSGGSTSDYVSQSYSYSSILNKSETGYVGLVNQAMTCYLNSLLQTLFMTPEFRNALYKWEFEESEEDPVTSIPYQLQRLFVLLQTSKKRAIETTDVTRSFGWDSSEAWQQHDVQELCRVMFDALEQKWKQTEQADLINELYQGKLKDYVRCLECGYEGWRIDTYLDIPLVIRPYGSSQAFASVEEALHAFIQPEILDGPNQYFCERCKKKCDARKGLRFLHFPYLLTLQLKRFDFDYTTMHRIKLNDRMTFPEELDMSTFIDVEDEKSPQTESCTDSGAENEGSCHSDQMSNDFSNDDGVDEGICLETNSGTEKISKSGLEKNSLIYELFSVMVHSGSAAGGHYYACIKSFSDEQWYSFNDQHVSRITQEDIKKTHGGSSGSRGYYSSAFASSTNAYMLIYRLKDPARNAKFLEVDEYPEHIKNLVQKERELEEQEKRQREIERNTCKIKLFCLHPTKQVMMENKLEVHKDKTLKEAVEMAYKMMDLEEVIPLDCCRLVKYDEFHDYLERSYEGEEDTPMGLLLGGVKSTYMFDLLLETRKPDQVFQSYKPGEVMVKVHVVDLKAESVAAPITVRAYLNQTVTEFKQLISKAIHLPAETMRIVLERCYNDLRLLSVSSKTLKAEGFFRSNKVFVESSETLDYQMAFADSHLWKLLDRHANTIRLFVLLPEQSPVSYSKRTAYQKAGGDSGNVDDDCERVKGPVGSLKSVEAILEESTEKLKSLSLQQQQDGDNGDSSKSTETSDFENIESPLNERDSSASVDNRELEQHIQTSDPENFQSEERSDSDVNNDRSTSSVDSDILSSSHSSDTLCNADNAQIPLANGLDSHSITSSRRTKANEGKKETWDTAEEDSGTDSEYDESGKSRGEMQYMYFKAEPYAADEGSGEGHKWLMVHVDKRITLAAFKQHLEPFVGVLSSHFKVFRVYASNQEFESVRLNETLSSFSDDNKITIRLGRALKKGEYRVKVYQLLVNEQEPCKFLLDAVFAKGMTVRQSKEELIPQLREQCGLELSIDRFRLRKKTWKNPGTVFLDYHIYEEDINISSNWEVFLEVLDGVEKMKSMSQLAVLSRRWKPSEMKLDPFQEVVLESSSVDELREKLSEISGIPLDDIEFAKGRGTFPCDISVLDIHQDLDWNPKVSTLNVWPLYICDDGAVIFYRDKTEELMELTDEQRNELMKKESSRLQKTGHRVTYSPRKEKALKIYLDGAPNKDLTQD
In short: as §1

USP48 = target: T3, USP48 (UniProt Q86UV5)
T3 sequence (whole entry): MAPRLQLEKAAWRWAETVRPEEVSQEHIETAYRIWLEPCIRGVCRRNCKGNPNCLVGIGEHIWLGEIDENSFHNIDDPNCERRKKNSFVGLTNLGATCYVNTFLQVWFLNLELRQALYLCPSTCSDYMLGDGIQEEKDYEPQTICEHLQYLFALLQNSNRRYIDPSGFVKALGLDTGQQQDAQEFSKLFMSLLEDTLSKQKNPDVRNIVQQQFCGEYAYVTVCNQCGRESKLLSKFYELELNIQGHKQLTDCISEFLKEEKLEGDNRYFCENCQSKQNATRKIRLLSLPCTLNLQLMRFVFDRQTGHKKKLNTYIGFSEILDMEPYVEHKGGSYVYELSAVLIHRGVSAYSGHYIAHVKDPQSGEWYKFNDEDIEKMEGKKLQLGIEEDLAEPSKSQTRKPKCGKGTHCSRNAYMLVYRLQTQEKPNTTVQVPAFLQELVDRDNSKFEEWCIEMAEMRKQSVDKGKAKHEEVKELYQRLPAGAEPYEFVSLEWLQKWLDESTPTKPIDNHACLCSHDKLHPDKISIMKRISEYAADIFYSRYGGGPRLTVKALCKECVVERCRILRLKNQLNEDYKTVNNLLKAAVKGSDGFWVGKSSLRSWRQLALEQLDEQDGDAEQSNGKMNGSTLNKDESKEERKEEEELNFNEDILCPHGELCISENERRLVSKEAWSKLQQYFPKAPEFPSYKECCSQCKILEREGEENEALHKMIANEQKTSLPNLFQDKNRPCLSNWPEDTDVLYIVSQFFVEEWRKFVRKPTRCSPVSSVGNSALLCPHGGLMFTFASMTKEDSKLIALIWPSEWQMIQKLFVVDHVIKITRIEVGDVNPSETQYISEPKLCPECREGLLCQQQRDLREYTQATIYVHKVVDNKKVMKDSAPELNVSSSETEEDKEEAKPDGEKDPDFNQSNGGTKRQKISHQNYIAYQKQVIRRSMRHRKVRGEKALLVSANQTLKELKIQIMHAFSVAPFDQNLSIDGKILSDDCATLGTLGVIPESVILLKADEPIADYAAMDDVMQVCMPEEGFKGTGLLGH
In short: as §1

USP5 = target: T4, USP5 (UniProt P45974)
T4 sequence (whole entry): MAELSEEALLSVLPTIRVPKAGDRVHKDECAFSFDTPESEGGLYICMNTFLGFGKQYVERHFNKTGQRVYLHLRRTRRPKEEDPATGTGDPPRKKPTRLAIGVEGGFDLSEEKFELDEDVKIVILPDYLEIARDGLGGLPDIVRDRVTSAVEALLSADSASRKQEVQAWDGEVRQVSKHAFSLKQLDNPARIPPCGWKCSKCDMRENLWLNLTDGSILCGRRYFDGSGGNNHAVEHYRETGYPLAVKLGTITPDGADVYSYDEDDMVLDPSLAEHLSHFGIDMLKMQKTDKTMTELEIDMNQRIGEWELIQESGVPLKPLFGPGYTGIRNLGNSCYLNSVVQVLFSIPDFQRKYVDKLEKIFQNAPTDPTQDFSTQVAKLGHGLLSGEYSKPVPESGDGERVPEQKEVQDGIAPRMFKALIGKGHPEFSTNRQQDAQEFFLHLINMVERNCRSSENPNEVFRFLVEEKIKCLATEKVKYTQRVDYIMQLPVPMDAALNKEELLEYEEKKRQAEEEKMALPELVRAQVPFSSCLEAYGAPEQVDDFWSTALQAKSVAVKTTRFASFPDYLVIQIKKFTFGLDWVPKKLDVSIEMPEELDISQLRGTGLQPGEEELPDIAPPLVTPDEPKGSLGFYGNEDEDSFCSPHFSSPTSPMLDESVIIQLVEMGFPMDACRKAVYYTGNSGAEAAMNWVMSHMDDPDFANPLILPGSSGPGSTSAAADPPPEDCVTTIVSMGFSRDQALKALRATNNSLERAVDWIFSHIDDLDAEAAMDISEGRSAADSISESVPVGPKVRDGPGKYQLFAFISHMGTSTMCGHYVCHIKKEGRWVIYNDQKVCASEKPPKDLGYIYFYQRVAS
In short: as §1

USP54 = USP54 (UniProt Q70EL1)
In short: as §1

USP7 = USP7 (UniProt Q93009)
In short: as §1

USP8 = target: T5, USP8 (UniProt P40818)
T5 sequence (whole entry): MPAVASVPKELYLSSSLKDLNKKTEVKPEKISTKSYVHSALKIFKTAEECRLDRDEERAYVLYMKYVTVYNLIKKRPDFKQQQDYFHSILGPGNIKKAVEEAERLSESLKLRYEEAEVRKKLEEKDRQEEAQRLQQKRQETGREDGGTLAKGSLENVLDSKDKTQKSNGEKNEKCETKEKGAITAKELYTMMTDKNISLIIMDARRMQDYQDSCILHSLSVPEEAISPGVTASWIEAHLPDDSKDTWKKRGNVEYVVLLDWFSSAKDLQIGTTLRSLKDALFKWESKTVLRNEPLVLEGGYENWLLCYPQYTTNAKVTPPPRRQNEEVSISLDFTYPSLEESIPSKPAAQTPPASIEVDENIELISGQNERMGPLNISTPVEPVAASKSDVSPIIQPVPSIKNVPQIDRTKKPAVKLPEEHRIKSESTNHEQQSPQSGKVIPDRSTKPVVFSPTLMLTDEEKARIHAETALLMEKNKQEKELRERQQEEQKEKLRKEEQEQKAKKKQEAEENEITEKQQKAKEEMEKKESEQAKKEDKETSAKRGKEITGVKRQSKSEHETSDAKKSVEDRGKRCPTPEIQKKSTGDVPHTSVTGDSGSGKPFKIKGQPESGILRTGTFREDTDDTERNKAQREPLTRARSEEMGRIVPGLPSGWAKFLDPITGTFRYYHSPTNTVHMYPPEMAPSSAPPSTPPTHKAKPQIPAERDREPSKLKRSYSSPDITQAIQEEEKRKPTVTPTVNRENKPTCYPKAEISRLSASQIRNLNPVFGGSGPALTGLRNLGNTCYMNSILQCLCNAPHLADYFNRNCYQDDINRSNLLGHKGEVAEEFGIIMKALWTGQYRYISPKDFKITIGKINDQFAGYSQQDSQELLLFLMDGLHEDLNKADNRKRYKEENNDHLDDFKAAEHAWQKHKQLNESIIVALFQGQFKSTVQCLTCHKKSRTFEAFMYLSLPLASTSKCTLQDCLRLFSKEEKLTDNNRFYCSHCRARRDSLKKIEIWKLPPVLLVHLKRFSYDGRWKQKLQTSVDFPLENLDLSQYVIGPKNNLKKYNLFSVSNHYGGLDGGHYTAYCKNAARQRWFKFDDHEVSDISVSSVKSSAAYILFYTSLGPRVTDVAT
In short: as §1

Measured: log2 ratio of Biotin-Ahx-Ub-VS probe labelling

USP7, sequence (Q93009 whole entry, looked up): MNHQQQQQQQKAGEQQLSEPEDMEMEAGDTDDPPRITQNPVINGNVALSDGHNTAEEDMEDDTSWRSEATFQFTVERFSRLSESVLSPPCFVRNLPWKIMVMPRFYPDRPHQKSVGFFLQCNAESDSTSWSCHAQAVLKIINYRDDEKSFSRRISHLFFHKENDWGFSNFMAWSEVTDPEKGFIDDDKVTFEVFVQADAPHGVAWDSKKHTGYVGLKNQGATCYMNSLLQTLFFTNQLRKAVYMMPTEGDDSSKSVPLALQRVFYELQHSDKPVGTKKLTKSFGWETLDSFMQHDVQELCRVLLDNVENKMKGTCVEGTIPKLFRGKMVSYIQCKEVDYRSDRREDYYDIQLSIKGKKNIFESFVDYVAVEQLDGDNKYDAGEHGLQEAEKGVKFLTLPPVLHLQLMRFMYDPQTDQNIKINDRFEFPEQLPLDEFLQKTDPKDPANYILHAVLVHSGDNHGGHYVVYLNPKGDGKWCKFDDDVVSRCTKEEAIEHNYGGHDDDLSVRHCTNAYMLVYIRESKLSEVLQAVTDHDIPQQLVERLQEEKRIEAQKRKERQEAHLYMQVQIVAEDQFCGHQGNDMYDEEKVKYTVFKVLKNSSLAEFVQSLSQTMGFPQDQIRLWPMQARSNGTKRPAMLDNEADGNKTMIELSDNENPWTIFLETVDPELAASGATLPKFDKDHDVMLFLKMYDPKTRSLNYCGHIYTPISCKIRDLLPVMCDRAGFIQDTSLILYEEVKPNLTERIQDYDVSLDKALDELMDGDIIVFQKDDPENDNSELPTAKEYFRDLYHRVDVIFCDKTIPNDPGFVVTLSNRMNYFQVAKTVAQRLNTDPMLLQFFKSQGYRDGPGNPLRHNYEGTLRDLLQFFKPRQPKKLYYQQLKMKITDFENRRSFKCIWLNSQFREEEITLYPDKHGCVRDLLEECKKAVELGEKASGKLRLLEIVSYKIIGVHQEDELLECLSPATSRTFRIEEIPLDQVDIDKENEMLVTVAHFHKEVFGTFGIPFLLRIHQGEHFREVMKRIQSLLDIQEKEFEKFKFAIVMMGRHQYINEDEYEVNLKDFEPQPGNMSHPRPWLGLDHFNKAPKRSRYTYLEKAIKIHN
USP54, sequence (Q70EL1 whole entry): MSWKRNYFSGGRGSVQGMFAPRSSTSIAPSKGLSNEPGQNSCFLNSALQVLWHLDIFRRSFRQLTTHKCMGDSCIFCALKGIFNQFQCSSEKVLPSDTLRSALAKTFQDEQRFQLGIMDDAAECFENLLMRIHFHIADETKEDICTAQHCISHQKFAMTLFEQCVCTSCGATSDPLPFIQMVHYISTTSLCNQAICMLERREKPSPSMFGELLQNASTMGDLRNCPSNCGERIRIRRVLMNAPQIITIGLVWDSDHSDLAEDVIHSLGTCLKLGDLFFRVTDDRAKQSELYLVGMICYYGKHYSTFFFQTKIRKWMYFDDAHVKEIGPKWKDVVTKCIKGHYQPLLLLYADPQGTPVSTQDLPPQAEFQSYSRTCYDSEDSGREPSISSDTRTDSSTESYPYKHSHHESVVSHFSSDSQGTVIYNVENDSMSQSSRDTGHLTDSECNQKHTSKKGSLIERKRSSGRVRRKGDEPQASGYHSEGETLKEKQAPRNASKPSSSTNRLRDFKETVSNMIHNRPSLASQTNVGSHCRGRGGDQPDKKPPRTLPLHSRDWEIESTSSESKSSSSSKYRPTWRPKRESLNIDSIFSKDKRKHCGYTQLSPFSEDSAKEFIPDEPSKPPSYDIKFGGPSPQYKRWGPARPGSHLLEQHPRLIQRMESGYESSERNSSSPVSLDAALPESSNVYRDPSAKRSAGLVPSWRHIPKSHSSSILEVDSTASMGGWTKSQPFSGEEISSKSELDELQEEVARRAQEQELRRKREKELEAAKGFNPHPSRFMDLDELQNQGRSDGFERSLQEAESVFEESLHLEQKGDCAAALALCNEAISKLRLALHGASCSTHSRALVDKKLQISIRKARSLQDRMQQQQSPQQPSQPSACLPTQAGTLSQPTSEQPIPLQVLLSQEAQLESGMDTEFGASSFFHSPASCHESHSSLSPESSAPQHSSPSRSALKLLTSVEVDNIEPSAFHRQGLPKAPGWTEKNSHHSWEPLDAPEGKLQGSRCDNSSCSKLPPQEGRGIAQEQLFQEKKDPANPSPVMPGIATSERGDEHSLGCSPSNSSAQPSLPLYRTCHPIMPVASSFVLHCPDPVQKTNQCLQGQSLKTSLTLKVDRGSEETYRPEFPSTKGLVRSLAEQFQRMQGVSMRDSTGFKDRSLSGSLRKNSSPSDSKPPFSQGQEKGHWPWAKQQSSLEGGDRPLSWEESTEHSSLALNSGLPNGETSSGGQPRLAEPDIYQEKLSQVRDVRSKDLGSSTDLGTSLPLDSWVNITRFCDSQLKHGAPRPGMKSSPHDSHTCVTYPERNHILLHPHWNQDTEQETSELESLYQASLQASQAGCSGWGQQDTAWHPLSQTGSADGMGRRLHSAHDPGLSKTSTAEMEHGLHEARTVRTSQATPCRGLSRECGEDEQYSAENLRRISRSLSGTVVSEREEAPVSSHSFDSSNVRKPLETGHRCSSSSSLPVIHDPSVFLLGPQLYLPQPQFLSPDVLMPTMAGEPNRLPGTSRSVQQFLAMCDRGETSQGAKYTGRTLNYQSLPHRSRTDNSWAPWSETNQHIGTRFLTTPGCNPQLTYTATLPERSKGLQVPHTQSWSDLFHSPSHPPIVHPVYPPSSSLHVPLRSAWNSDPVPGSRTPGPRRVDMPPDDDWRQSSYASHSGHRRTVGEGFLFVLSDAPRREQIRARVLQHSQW
USP46, sequence (P62068 whole entry): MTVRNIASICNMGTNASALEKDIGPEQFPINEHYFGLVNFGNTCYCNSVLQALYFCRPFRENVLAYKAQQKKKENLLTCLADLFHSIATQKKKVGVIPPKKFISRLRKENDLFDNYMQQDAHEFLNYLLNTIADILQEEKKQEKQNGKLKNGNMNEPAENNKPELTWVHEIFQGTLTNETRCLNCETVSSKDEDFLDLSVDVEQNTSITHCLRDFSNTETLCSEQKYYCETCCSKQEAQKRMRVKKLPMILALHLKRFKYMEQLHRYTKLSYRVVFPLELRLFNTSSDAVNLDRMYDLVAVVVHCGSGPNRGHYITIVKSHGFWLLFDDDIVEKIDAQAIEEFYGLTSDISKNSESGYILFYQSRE

COCC1C=CCCN1C(=O)CCl (stereo not drawn)
inactive: USP42 -0.485 | USP46 0.0708 | USP47 -0.789 | USP48 -0.152 | USP5 0.0548 | USP54 0.237 | USP7 -0.21 | USP8 -0.0182
